# Data from PMC12136788.
# Positions count from the first letter of the chain named. In all, about 24,000 sequences were measured (“enrichment r”: median about 0.99, highest 2% from about 3.7 on). The list comes from a sample in which the highest values are over-represented; it also holds similar and randomly drawn sequences.
# T1: UNK ZnF1-3 (human, UniProt Q9C0B0 31-174)
# T1 sequence: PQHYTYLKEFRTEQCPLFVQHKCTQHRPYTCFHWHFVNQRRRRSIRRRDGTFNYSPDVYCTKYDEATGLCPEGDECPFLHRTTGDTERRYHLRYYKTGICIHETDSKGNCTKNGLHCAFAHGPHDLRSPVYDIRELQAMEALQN
# B1: chr6:74304526:74304527:-_ENSG00000119899_ENST00000355773|hu_hu|motif|central (ssRNA)
# RNA: GGGAGUUCUACAGUCCGACGAUCUAAUUAAGCAAAGGUAUCAGGAGGUCUGUUUCAGCUCAUUCCCUUUAGUAUGGCCCGGAAAAAUCAACAGAACUGUCCUACUUCAUGUUGCCCGACUAGCAGGCAGGUAUGUGAACCUAACAACAGAGGAUUGAGCAUCA
# B2: 6859137_6859426_438_3pUTR_ENSG00000089693_ENST00000435120|human|control|control (ssRNA)
# RNA: GGGAGUUCUACAGUCCGACGAUCGUCUGAAUCCCGAACAGUCCUCCGUGUCUCCCGGAUCCCGCCUGGUGCCGAGCGCAUCUCUGAUGUCUCUUGGUAGACCUUGGGGGCACCAUCACCCGUAUUGGAGUAGGAGAUGACAGUCAACAGAGGAUUGAGCAUCA
# B3: chr18:35731670:35731671:+_ENSMUSG00000037236_ENSMUST00000166793|perfect_dup|motif|central (ssRNA)
# RNA: GGGAGUUCUACAGUCCGACGAUCUGACCCUGUGAAUCCCUACCGAGAGAUGACUGCUGGAAUGACUUGGACAUUGUAGAACGGUCUCUUGUCUAUUUUAUAGAUCAAAAAAAAAAAAAAAAGUUUUAAAAGAUGGCCAAAAAGCAACAGAGGAUUGAGCAUCA
# B4: chr1:39494564:39494565:+_ENSG00000168653_ENST00000372967|hu_hu|hu_hu_hu_mus_True|28_78 (ssRNA)
# RNA: GGGAGUUCUACAGUCCGACGAUCAUGCAUUCGCCUCAUCGUUUUGUACCGAAGCAAACACUCUACGAAGUCAUCGAACUCUAUCUUGCACUCCUUUUUCGCCCGGGUAUAACCGAUCCCGUGUGCACACUCUAUCCACUCUUUCAACAGAGGAUUGAGCAUCA
# B5: chr7:44244176:44244177:+_ENSG00000106636_ENST00000223369|hu_mus|hu_hu_hu_mus_False|48_48 (ssRNA)
# RNA: GGGAGUUCUACAGUCCGACGAUCACUGUCGCUCCGGACGUAGACAUGGCAAAGAUACUCUUGUUCUUUGACAGAAGCUCUGCUGCCUUUCGAUGAGCGUUCCACAAUCAGUUGACUUGUAAAGGUCAUGAAUUCCUGCACACUCAACAGAGGAUUGAGCAUCA
# B6: chr2:157388114:157388115:+_ENSMUSG00000067786_ENSMUST00000109526|mus_mus|motif|central (ssRNA)
# RNA: GGGAGUUCUACAGUCCGACGAUCUUGGUGGAGGUGGUCCCUGUCUCCAGGAGCUUACAAUCUAGCUGGGGAGACACGGCGGAUGCACACUUAAACCAGUACAAUUAGCGACUACCACAAUAUUGACCACAACUGCUGCGUGAGCAACAGAGGAUUGAGCAUCA
# B7: chr1:185089287:185089288:-_ENSG00000121486_ENST00000367506|hu_hu|FALSE|FALSE (ssRNA)
# RNA: GGGAGUUCUACAGUCCGACGAUCUGACUGGACAUGGCUUUCUGACUGUCCUCCAGUGUAGGUGGGGGUGCUGUACUUUAAAAGGAUAGAUUUAAACUGCAUCAGAGGUGCAUCUGUGCGUACACCCAUUGGGUCAAAAUGAGUCAACAGAGGAUUGAGCAUCA
# B8: 13689013_13692640_988_3pUTR_ENSMUSG00000022684_ENSMUST00000023365|mouse|control|control (ssRNA)
# RNA: GGGAGUUCUACAGUCCGACGAUCCACUCCCAGGGCUCUCACACGCUCCAGCUCCGUGAGGAUGACCCUUCUGUGGCUACUGUUCUCUAUGGUAUAAGGUGCCCUGGAAAACUCUUCUUCUGUCAAAGUUAAAAGCAACCUUCCCAACAGAGGAUUGAGCAUCA
# B9: chr2:120842339:120842340:+_ENSMUSG00000023572_ENSMUST00000060455|mus_mus|motif|central (ssRNA)
# RNA: GGGAGUUCUACAGUCCGACGAUCCUUAAGGACAGAGGCUGCCUUUCUAUCGAGCAAACACCCUGUCAAAGCUCCACUUCGGAAAGCAGACGUUAAAAAAACUUAAAAAAUAAAUAGGUAAAGCAGACACUGGAUCGUGGGUGUCAACAGAGGAUUGAGCAUCA
# B10: 158551514_158564203_814_3pUTR_ENSG00000122335_ENST00000367104|human|control|control (ssRNA)
# RNA: GGGAGUUCUACAGUCCGACGAUCCACCCUUCUGAGCAGCUAGACUCUGACUGCUUUCACUAAGAGCCAAAGAUGUAAAAUACUGGAUACACUCAUCUAGCUCUGUUUGAGGUAAGGAAGCCAGCAACUGUCUGAGCUCUUCUUCAACAGAGGAUUGAGCAUCA
# B11: 104620154_104620274_4085_CDS_ENSMUSG00000074994_ENSMUST00000117237|mouse|control|control (ssRNA)
# RNA: GGGAGUUCUACAGUCCGACGAUCACCUCCACUUUCAAUAUUUUCCUCAUCUGUAAAACCUUCUAUUGCAACUGUGUCCUGUCCUUUUGCCAACUGGUCUGAAGGAAGACUAUCAAGUUCGAUGGCUGUGGGGGAUUCUGUGGACAACAGAGGAUUGAGCAUCA
# B12: chr2:120842339:120842340:+_ENSMUSG00000023572_ENSMUST00000060455|mus_mus|FALSE|FALSE (ssRNA)
# RNA: B9 RNA with G80U, G81A
# B13: chr18:35731670:35731671:+_ENSMUSG00000037236_ENSMUST00000166793|perfect_dup|motif|central (ssRNA)
# RNA: GGGAGUUCUACAGUCCGACGAUCUGACCCUGUGAGUCCCUACUGAGAGAUGACUGCUGGAAUGACUUGGACAUUGUAGAACGGGCUCUUGUCUAUUUUAUAGAUUAAAAAAAAAAAUUUUUUUAAAGACGGCCAAAAAGAAAGCAACAGAGGAUUGAGCAUCA
# B14: chr16:20683585:20683586:+_ENSMUSG00000045983_ENSMUST00000044783|mus_mus|motif|central (ssRNA)
# RNA: GGGAGUUCUACAGUCCGACGAUCUAUUGCUUCUGUUAACAUCUUCAACUUGAAUAACUCUCCAAUAAACUUGAUAUUCCCGGAAGAGCGCCGCCUAGCUAUGUCCCGGGCUUCUUCUAGCUCUUCUUUCAGGCGUCCCCGUUCCAACAGAGGAUUGAGCAUCA
# B15: chr17:24706804:24706805:+_ENSMUSG00000032855_ENSMUST00000035565|mus_hu|FALSE|FALSE (ssRNA)
# RNA: GGGAGUUCUACAGUCCGACGAUCGCAGCCGGGCACGAAGGUGGCCACCAGGGCAGGGCAGACAUUCUCAAAGCGGGCGCUGACACUGCCCCCAGGCCAGCGAGCCGUGGCCGUGGCGUUGGCACCAGAGUCCACCUGGAGCACCAACAGAGGAUUGAGCAUCA
# B16: chr7:17149110:17149111:-_ENSMUSG00000058230_ENSMUST00000075845|mus_hu|FALSE|FALSE (ssRNA)
# RNA: GGGAGUUCUACAGUCCGACGAUCAAUAUCCAUGUAUACAGAUUCCUCCAGCCACUGGUAGAAAUCCUCAUUCAUAAUAAAACUACGGGCCUCUUCCCAAGGCUUUCCGGGAGUUAUGAAAGGAGAAGUCUCCAGGUUUUCUUUCAACAGAGGAUUGAGCAUCA
# B17: chr12:8504966:8504967:-_ENSMUSG00000054364_ENSMUST00000067384|mus_hu|FALSE|FALSE (ssRNA)
# RNA: GGGAGUUCUACAGUCCGACGAUCACAAGUGUGGUCAGAAUGCUACUGUCGUAUGCAAAUGACGAGUGCAUUAAGUGUCAAACAAUGAAACAAUUGUGCAAAGAAUAAAAAAACAAAUUUUAGCCUUUAAAUAAAUCAAAUAACCAACAGAGGAUUGAGCAUCA
# B18: chr5:141234466:141234467:-_ENSMUSG00000000149_ENSMUST00000000153|mus_hu|motif|central (ssRNA)
# RNA: GGGAGUUCUACAGUCCGACGAUCUAAUAAAAAAGACAAUAAGGAUUAACAGUGAAAUUAAAAUUAAAAAAUACAAAAGCCGGAGGUUCUGGAGACAAAACUGACUAGAGUCUAUGUGUAGCCAAGUUGUGAAUGACAGUUUAGCAACAGAGGAUUGAGCAUCA
# B19: chr5:141234466:141234467:-_ENSMUSG00000000149_ENSMUST00000000153|mus_hu|FALSE|FALSE (ssRNA)
# RNA: B18 RNA with G81U, G82A
# B20: 83879064_83879184_615_CDS_ENSMUSG00000030016_ENSMUST00000032088|mouse|control|control (ssRNA)
# RNA: GGGAGUUCUACAGUCCGACGAUCUGGAGUUAUAUGAGACUCAUCAUCCCACCGACUACCAUGAGGCUUCCCCUUCUUUUGUUGUGCUUCAGGAAAAUCCAAUUUUUCUUUGGUUAAUCUUGGAUCGGUUCGGUGUUGAGUUACCAACAGAGGAUUGAGCAUCA
# B21: chrX:20248820:20248821:+_ENSMUSG00000001924_ENSMUST00000001989|mus_mus|mus_mus_mus_hu_True|58_98 (ssRNA)
# RNA: GGGAGUUCUACAGUCCGACGAUCGGCGAAGUCCGUCAUCACAAAGUCAGGUUCUGCCAGUGAGGCCACCAAGGAUUUAAAACUAAUCUUCUUAGGUACUUUGACCUGACUGACGAUGCCUCCACGGAUGUAGUCGGAGAAGUUCAACAGAGGAUUGAGCAUCA
# B22: chr17:35253193:35253194:-_ENSMUSG00000024387_ENSMUST00000025246|mus_mus|FALSE|FALSE (ssRNA)
# RNA: GGGAGUUCUACAGUCCGACGAUCGGCCUUUUCUUCCUUUAUUUCAUAUUCCCACCACAGUAACAAUUCCUUUAAUUUAAACUAAAAACCAUAGACUUCCUGAAAGGGUGGCAGCAGAGGAAUGGUGGUGUCACAGACAGAGGGCAACAGAGGAUUGAGCAUCA
# Molecular target: T1, UNK ZnF1-3
# Assay: nsRBNS (natural sequence RNA bind-n-seq); RBNS binding buffer (assumed for nsRBNS): 25 mM Tris pH 7.5, 150 mM KCl, 3 mM MgCl2, 0.01% Triton X-100, 500 ug/ml BSA, 20 U/ml SUPERase-In, 4 C; UNK is unkempt and MSI1 is Musashi-1; names of the RNAs are library labels; protein concentration not given here; high values mean tight binding
row,Binder,binding signal [enrichment R]
1,B1,0.917
2,B2,0.67
3,B3,3.64
4,B4,0.645
5,B5,0.634
6,B6,1.28
7,B7,0.951
8,B8,0.702
9,B9,3.71
10,B10,0.91
11,B11,0.848
12,B12,5.28
13,B13,3.64
14,B14,0.438
15,B15,0.934
16,B16,0.85
17,B17,2.25
18,B18,13.3
19,B19,9.17
20,B20,0.468
21,B21,0.876
22,B22,1.66
